Source: PubChem BioAssay (Tox21)
Activity calls are given as the source filed them. Calls come from the whole dose curve.

Test: qHTS assay to identify small molecule agonists of the sonic hedgehog signaling (Shh) pathway (AID 1259368);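 note: NIH/3T3-derived 3T3Gli1-Luc cells carrying a stable Gli1-driven firefly luciferase reporter; nearly all actives have a fitted effect of over 15% in size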
Conditions: NIH/3T3 Gli1-Luc reporter, luciferase, 24 h; series mostly up to 92.4 µM
From the text: National Center for Advancing Translational Sciences [NCATS]
NIH Chemical Genomics Center [NCGC]
U.S. Environmental Protection Agency [EPA]
National Institutes of Environmental Health Sciences [NIEHS]
National Toxicology Program [NTP]
The sonic hedgehog (Shh) pathway is essential for normal embryonic development. Dysregulation of the Shh pathway can cause severe developmental defects in organs. Therefore chemicals that interfere with the pathway are potential developmental toxicants. A cell line designated 3T3Gli1-Luc (DMB/OARSA/CFSAN/FDA, Laurel, MD), a NIH/3T3 derived clone containing stably integrated Gli1-Luc reporter is used to detect chemical interference of the Shh pathway, by changes in the expression of the firefly Luc gene under the control of the Gli1 transcriptional response element. This cell line was used to screen Tox21 libraries for identifying and prioritizing the potential developmental toxicants that interfere Shh pathway.
3T3 Gli1-Luc cells were dispensed at 2,000 per well in 5uL of culture medium into white solid bottom 1536-well plates (Greiner Bio-One, Monroe, NC) using a Multidrop Combi (Thermo Scientific, Waltham, MA) dispenser. The assay plates were incubated at 37 C and 5% CO2 for 4hr, and then 23nL of compounds dissolved in DMSO and positive control were transferred using a Pintool station (Wako, San Diego, CA). The assay plates were incubated at 37C and 5% CO2 for 24hr. For luciferase read, 4uL of Amplite Luciferase reporter gene assay reagent (AAT Bioquest, Inc. Sunnyvale, CA) was added to each well of the assay plates using Flying Reagent Dispenser (FRD, Aurora Discovery, San Diego, CA) and incubated at room temperature for 30min. The luminescence signal was measured using a ViewLux plate reader (Perkin Elmer, Shelton, CT).

SMILES	outcome
ClC(Br)Br	inactive
CC(N)=S	inactive
COc1cc(OC)nc(NC(=O)NS(=O)(=O)c2ncccc2C(=O)N(C)C)n1	inactive
CN1CCN(C(=O)O[C@H]2c3nccnc3C(=O)N2c2ccc(Cl)cn2)CC1	inactive
Nc1n[nH]c(N)n1	inactive
O=S(=O)(O)C(F)(F)C(F)(F)C(F)(F)C(F)(F)C(F)(F)C(F)(F)F	inactive
COC(=O)COc1ccc(Cl)cc1Cl	inactive
CCNc1nc(NC(C)C)nc(OC)n1	inactive
Nc1cc2c3c(c1)C(c1ccccc1)=N[C@@H](NC(=O)c1cccnc1)C(=O)N3CC2	inactive
CCCCOC(=O)c1ccccc1C(=O)O	inactive
Cc1cc(C)nc(Nc2ccccc2)n1	inactive
COc1cc2c(cc1OC)[C@@]13CCN4CC5=CCO[C@H]6CC(=O)N2[C@H]1[C@H]6[C@H]5C[C@H]43	inactive
CCCCCCI	inactive
CC(C=O)Cc1ccc2c(c1)OCO2 (stereo not given)	inactive
COC(=O)c1ccccc1S(=O)(=O)NC(=O)N(C)c1nc(C)nc(OC)n1	inactive
CC(C)CC#N	inactive
Cc1cc(C)c(C(=O)P(=O)(C(=O)c2c(C)cc(C)cc2C)c2ccccc2)c(C)c1	inactive
CC1CN1P(=O)(N1CC1C)N1CC1C (stereo not given)	inactive
CC(C)(C)OC(=O)c1ncn2c1[C@@H]1CCCN1C(=O)c1c(Br)cccc1-2	inactive
CCCCN(CCCCO)N=O	inactive

SMILES	outcome
O=C(Nc1ccccc1)c1ccccc1I	inactive
N#CC(Cl)(Cl)Cl	inactive
C[N+](C)=CCl	inactive
CC1=NNC(=O)N(/N=C/c2cccnc2)C1	inactive
CCCCc1c(C)nc(NCC)[nH]c1=O	inactive
CCCCCCBr	inactive
Nc1cc(Cl)ccc1O	inactive
CC(C(O)c1ccccc1)N(C)C/C=C/c1ccccc1 (stereo not given)	inactive
CC(C)COP(=O)(OCC(C)C)OCC(C)C	inactive
Cc1cccc(C#N)c1	inactive
CCOP(=S)(OCC)Oc1ncn(-c2ccccc2)n1	inactive
CCCCC(=O)Cl	inactive
CN1CCC(N(Cc2ccccc2)c2ccccc2)CC1	inactive
O=c1oc2ccccc2c(O)c1C1CCCc2ccccc21 (stereo not given)	inactive
C[C@]12CC[C@H]3[C@@H](CC=C4C[C@@H](O)CC[C@@]43C)[C@@H]1CC[C@@H]2O	inactive
COc1cccc2c1cc([N+](=O)[O-])c1c(C(=O)O)cc3c(c12)OCO3	inactive
O=C1CN2CCOC2(c2ccccc2Cl)c2cc(Cl)ccc2N1 (stereo not given)	inactive
COc1cccc(C(=O)NN(C(=O)c2cc(C)cc(C)c2)C(C)(C)C)c1C	inactive
CCN(CC)c1nc(C)cc(OP(=S)(OC)OC)n1	inactive
NC(=S)C(N)=S	inactive
